# From PubChem BioAssay AID651843 (National Center for Advancing Translational Sciences (NCATS), 2012)
# The other results are listed elsewhere or left out. Inconclusive results are not listed. Calls of active or inactive are those of the source. Calls come from the whole dose curve; as a rule, active = well fitted inhibition curve with a large enough effect; inconclusive = small, poorly fitted or top-dose-only effect; inactive = no such curve, though single readings can be large or run the other way.
# Experiment: qHTS Assay for Inhibitors of MBNL1-poly(CUG) RNA binding: Counterscreen HTRF assay
# Conditions: His-Menin/biotin-MLL peptide TR-FRET counterscreen; series mostly up to 57.6 µM
# Description: NIH Chemical Genomics Center [NCGC] NIH Molecular Libraries Probe Production Centers Network [MLPCN] MLPCN Grant: R03 MH087421-01 Assay Submitter (PI): Charles Thornton NCGC Assay Overview: Expanded CTG repeats in the 3' untranslated region of the DM protein kinase (DMPK) gene causes type I myotonic dystrophy (DM1). DM1 is a multi-systemic disease with a prevalence of 1/7000. Clinical features include myotonia, progressive muscle weakness and wasting, cardiac arrhythmia, insulin resistance, hypersomnolence, cataracts, and other symptoms. The pathogenic effect of expanded CTG repeats stems from deleterious effects of the mutant transcript. CUGexp mRNA accumulates in nuclear foci and sequesters proteins of the muscleblind family, of which MBNL1 is the most common family member in skeletal muscles. […] This brings the terbium label within close proximity to XL665 to allow time-resolved fluorescence resonance energy transfer (TR-FRET). […]
# This assay uses a ratiometric measurement of TR-FRET binding assay with His-Menin and Biotin-MLL peptide. […] (3) Add 1 ul of 0.22 ng/ul terbium labeled anti-His antibody (0.055 ng/ul final concentration) (4) Add 1 ul of 20 nM streptavidin-XL665 (5 nM final concentration) (5) Incubate 60 min at room temperature (6) Detect the assay plate in a EnVision plate reader (PerkinElmer) with Ex=340 nm, Em1=665 nm and Em2=545 nm.
row,SMILES,outcome
1,CCOC(=O)c1c(C)[nH]c2c1-c1ccccc1C(=O)C2=O,inactive
2,NCCC[C@H](N)CC(=O)N[C@H]1CNC(=O)[C@H]([C@H]2C[C@H](O)NC(N)=N2)NC(=O)/C(=C/NC(N)=O)NC(=O)[C@H](CO)NC(=O)[C@H](CO)NC1=O,inactive
